Data on 6 compounds can be found in PubChem BioAssay.

Assay [1] relates to Human papillomavirus type 1a protein E7 (residues 44-93). Nature of the assay: HPV1a E7 fragment binders on microarrays, primary screen, biochemical, small-molecule microarray, residues 44-93, 635 nm fluorescence (AID 1108).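 Note: E7 fragment applied at 1 µg/mL in TBST for 1 h at 4 C; score combines spot fluorescence with its signal to noise ratio.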 To be noted: small-molecule microarray binding, fluorescence 635 nm; higher = more signal.
A short description of assay [2]: modulators of HCV replicon luciferase signal, primary screen, HCV replication inhibitor project, Huh7 cells, luciferase reporter (AID 1109).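 Note: huh7 hepatoma cells harbouring a luciferase neomycin HCV replicon reporter; luciferase luminescence as measure of HCV replicon replication; test concentration not given here.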 The conditions noted are these: 48 h, higher = more signal. A general note: Replicon systems follow genome replication, usually without infectious particles.
Assay [3] concerns the target Left-right determination factor 2 (Homo sapiens) (UniProt O00292). As to the kind of experiment: LEFTY2 binders on small-molecule microarrays, primary screen, biochemical, small-molecule microarray, 635 nm fluorescence scan (AID 1110). The conditions noted are these: LEFTY2 binding, higher = more signal.
For assay [4], the target named is Calmodulin-1 (Homo sapiens) (UniProt P0DP23). Nature of the assay: CALM1 binders on microarrays, EGTA buffer, profiling panel, biochemical, small-molecule microarray, Cy5-labelled CALM1 (AID 1111).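 Note: labelled calmodulin applied in Tris saline Tween buffer holding calcium plus EGTA and DTT.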 To be noted: Cy5-CALM1 binding fluorescence, higher = more signal.
Assay [5] shares this target. Nature of the assay: calcium-bound CALM1 binders on microarrays, profiling panel, artefact control for SMM control-protein annotation, biochemical, small-molecule microarray, Cy5-labelled CALM1, plus calcium (AID 1112).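 Note: score merges spot fluorescence with signal to noise from triplicate slides.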 To be noted: Cy5-CALM1 binding fluorescence, higher = more signal.
Assay [6] in a line: small-molecule microarray binders of probe aWnt5a, primary screen, biochemical, biotinylated probe, 635/667 nm fluorescence (AID 1113).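 Note: score merges 667 nm fluorescence intensity with signal-to-noise per printed feature.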 The conditions noted are these: higher = more signal.
Assay [7] can be described thus: small-molecule microarray binders of probe aShh, primary screen, biochemical, biotinylated probe, 635/667 nm fluorescence (AID 1114).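 Note: probe is biotin-labelled aShh protein from a stem cell growth factor screen; measures binding of labelled protein to compounds printed on the slide; score merges feature fluorescence at 667 nm with signal-to-noise.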 The conditions noted are these: higher = more signal.
Assay [8] is described as follows: small-molecule microarray binders of probe aNog, primary screen, biochemical, biotinylated probe, 635/667 nm fluorescence (AID 1115).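 Note: probe is biotinylated aNog protein used at 0.15 µg/mL for 1 h at 4 C; z-score combines 667 nm fluorescence of each spot with its signal to noise.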 The conditions noted are these: higher = more signal.
In assay [9] the target is Torsin-1A-interacting protein 1 (Homo sapiens) (UniProt Q5JTV8). Nature of the assay: LAP1 binders from COS7 cell lysate, primary screen, small-molecule microarray, 635/667 nm fluorescence (AID 1116). The conditions noted are these: COS7-hLAP1 lysate binding, 635 nm fluorescence, higher = more signal.
For assay [10], the target named is Alpha-bungarotoxin (Bungarus multicinctus) (UniProt P60615). As to the kind of experiment: alpha-bungarotoxin binders on microarray, profiling panel, artefact control for SMM control protein annotation, biochemical, small-molecule microarray, Alexa647 label, 635/667 nm fluorescence (AID 1117). The conditions noted are these: alpha-BTX-A647 binding fluorescence, higher = more signal.

The target of another assay is Albumin (Bos taurus) (UniProt P02769). Nature of the assay: bovine serum albumin binders on microarray, profiling panel, artefact control for SMM control protein annotation, biochemical, small-molecule microarray, Alexa647 label, 635/667 nm fluorescence (AID 1118).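 Note: score merges 667 nm emission intensity and signal-to-noise per printed compound spot.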 The conditions noted are these: BSA-A647 binding, fluorescence 635 nm, higher = more signal.
Assay [11] in a line: small-molecule microarray binders of probe aXIP, primary screen, biochemical, NeuroSMM set, 635/667 nm fluorescence (AID 1119).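 Note: probe is the protein aXip251-270 applied at 1 µg/mL to compound-printed slides; binding of probe to printed compounds measured as 667 nm fluorescence plus signal to noise.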 The conditions noted are these: higher = more signal, called active from +8 up or from −8 down.
Assay [12] in a line: small-molecule binders of probe aNOTCH3, primary screen, biochemical, small-molecule microarray, 635/667 nm fluorescence (AID 1120).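 Note: probe is a biotin-tagged antibody raised against NOTCH3 rather than NOTCH3 protein; score merges spot fluorescence near 667 nm with spot signal to noise.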 To be noted: higher = more signal.
A short description of assay [13]: small-molecule binders of probe aNOTCH2, primary screen, biochemical, small-molecule microarray, 635/667 nm fluorescence (AID 1121).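 Note: score merges feature fluorescence read at 667 nm with its signal to noise.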 To be noted: higher = more signal.
The target in assay [14] is Carbonic anhydrase 2 (Homo sapiens) (UniProt P00918). As to the kind of experiment: CAII small-molecule binders, profiling panel, biochemical, small-molecule microarray, Alexa647-labelled CAII (AID 1122). To be noted: CAII-A647 binding fluorescence, higher = more signal.
The nature of assay [15]: COS7 lysate on small-molecule microarray, probe aHis, 635 nm (AID 1123).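 Note: z-score combines 667nm fluorescence intensity with signal-to-noise per printed compound spot.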 The conditions noted are these: COS7 cell lysate, fluorescence, higher = more signal.
The nature of assay [16]: compound binding in COS7 lysate, probe aLAP1, primary screen, cell lysate, small-molecule microarray (AID 1124).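 Note: lysate comes from COS7 cells expressing LAP1 and is applied at 0.3 µg/mL; score merges spot fluorescence near 667 nm with signal-to-noise over triplicate slides.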 To be noted: probe aLAP1, fluorescence, higher = more signal.
For another assay, the system named is Sam68 (KHDRBS1). Nature of the assay: Sam68 small-molecule binders, primary screen, biochemical, small-molecule microarray, 635 nm fluorescence (AID 1125).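 Note: score merges 667 nm channel intensity with signal to noise over triplicate slides.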 To be noted: small-molecule microarray binding, higher = more signal.
Assay [17] has as its system Chordin-like protein 2 (CHRDL2). Nature of the assay: CHRDL2 small-molecule binders, primary screen, biochemical, small-molecule microarray, 635 nm fluorescence (AID 1126).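 Note: printed compound slides probed with Chrdl2 protein at 4 µg/mL for 1 h at 4 C; score merges 667 nm emission intensity with signal to noise over three replicate slides.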 The conditions noted are these: small-molecule microarray binding, fluorescence 635 nm; higher = more signal.
Assay [18] has as its target Concanavalin-A (Canavalia ensiformis) (UniProt P02866). Nature of the assay: ConA small-molecule binders, primary screen, artefact control for SMM control protein annotation, biochemical, small-molecule microarray, Alexa647 label, 635 nm (AID 1127).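 Note: z combines 667 nm emission intensity with signal-to-noise across three replicate slides.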 The conditions noted are these: ConA-A647 binding fluorescence, higher = more signal.

The structures appear in SMILES notation. Calls of active or inactive are those of the source.

Sequence of Torsin-1A-interacting protein 1 (Homo sapiens) (Q5JTV8 whole entry, looked up): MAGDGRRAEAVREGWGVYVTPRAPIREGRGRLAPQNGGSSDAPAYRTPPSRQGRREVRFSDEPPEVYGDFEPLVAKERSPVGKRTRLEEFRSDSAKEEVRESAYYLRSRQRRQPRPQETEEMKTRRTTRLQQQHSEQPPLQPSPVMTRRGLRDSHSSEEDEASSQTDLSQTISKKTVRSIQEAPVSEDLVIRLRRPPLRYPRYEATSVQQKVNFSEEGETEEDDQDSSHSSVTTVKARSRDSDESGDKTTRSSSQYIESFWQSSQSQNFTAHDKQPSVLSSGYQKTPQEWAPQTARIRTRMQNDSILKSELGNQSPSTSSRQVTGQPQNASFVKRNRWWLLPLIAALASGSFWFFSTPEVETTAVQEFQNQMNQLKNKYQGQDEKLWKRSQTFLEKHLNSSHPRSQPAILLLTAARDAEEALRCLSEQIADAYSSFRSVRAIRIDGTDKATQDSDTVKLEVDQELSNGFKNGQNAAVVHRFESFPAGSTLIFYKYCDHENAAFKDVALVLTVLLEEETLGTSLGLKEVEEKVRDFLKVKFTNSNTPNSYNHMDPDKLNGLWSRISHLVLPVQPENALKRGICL
Sequence of Alpha-bungarotoxin (Bungarus multicinctus) (P60615 whole entry, looked up): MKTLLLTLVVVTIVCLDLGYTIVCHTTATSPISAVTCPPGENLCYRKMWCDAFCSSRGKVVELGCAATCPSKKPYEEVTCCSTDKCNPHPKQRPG
Sequence of Concanavalin-A (Canavalia ensiformis) (P02866 whole entry, looked up): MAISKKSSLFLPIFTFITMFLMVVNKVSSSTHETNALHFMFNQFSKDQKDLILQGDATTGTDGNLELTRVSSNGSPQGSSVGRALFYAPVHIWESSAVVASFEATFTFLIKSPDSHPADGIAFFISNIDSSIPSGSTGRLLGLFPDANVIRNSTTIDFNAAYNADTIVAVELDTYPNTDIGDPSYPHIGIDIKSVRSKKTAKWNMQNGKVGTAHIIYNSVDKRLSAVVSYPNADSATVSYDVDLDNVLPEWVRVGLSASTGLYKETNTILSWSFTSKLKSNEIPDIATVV
Sequence of Left-right determination factor 2 (Homo sapiens) (O00292 whole entry, looked up): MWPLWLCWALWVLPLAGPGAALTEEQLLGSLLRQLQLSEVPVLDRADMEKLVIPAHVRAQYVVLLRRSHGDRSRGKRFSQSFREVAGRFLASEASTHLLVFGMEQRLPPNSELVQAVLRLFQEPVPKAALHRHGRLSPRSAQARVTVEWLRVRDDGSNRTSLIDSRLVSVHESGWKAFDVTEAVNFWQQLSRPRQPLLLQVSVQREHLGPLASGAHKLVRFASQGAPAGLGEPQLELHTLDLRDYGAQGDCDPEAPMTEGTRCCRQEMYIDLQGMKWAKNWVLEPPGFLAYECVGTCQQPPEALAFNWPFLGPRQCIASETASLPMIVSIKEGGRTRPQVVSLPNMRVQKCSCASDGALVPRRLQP
Sequence of Albumin (Bos taurus) (P02769 whole entry, looked up): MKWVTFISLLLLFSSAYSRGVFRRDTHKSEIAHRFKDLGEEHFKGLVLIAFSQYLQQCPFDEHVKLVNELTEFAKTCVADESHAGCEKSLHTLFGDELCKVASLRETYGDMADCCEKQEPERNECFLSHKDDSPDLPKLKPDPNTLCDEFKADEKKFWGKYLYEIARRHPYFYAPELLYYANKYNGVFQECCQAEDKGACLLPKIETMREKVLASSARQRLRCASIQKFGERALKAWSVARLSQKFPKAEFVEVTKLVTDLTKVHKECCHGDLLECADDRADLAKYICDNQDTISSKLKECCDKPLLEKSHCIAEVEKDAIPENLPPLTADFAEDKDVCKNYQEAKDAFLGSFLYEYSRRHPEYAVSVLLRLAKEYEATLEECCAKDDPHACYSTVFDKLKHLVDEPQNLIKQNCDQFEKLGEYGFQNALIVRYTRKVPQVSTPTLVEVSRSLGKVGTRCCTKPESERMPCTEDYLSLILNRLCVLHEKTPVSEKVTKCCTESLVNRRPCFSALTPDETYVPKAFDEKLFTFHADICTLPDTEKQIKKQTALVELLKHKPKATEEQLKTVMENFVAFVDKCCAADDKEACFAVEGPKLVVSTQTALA

`O=C1O[C@H](c2ccccc2)[C@H](c2ccccc2)N2[C@H]1[C@@H](C(=O)Nc1nc3ccccc3s1)[C@]1(C(=O)Nc3ccc(C#CC4=CCCCC4)cc31)[C@H]2c1ccc(OCCO)cc1`: the composite z-score in assay [1] is 0.945; in assay [3] it was 0.56; in [4], 1.36; in assay [5], 0.536; in assay [6], -0.176; in assay [7], -0.188. Besides, the composite z-score in assay [8] was 1.37; in assay [9], -0.513; in assay [10], 2.12; in the assay with Albumin (Bos taurus), 0.897; in assay [12], 0.225; in assay [13], -0.0144. For the same compound, the composite z-score was found to be 0.761 in [14]; 2.68 in assay [15]; 0.596 in assay [16]; 1.3 in the assay on Sam68 (KHDRBS1); 0.448 in assay [17]; 1.12 in [18]. In assay [2], this compound registered a z-score of -1.91. Also, in assay [11], the composite Z-score is -0.495 (inactive).
Turning to `CCCC[C@H]1OB(O)C[C@H]2C1=C(COc1ccccc1)C[C@H]1C(=O)N(Cc3ccccc3)C(=O)[C@H]12`, the composite z-score in [1] is 1.38; in [3] it was 0.377; in assay [4], 0.324; in assay [5] it was -0.774; in assay [6], -0.176; in assay [7] it was -0.0709. Moreover, the composite z-score in [8] was -0.273; in assay [9], -0.0868; in [10], 1.04; in the assay with Albumin (Bos taurus), 0.117; in assay [12] it was 0.0203; in assay [13] it was -0.108. The composite z-score in [14] was 0.602; in [15], 0.383; in [16], 0.154; in the assay with Sam68 (KHDRBS1) it was 0.868; in [17], 0.0092; in assay [18], 1.12. In addition, in assay [2], the z-score was -1.72. The composite Z-score in assay [11] was 0.142 (inactive).
For `[N-]=[N+]=NCc1ccccc1[C@H]1OC(c2ccc(OCCCO)cc2)=N[C@@]1(Cc1ccccc1)C(=O)NCC(O)CO` (stereo not given in full), the composite z-score in assay [1] was 1.13; in assay [3] it was -0.524; in [4], 1.52; in assay [5] it was 0.564; in assay [6] it was 0.507; in [7] it was 0.128. In addition, the composite z-score in [8] is 1.9; in assay [9], 1.51; in assay [10] it was 0.131; with Albumin (Bos taurus), 0.691; in [12], 0.506; in assay [13], -0.0013. Also, the composite z-score in assay [14] is 0.76; in [15], 3.42; in assay [16] it was 0.941; with Sam68 (KHDRBS1), 0.966; in assay [17] it was -0.609; in assay [18] it was -0.0213. For the same compound, the z-score in [2] was -1.38. Moreover, in assay [11], the composite Z-score was 0.0638 (inactive).
For `CN(C)CCCC[C@@H]1NC(=O)[C@@H]2C[C@H](C(=O)NCc3ccc(F)cc3)[C@H](c3cccc(OCCO)c3)N2C1=O`, the composite z-score is 1.17 in assay [1]; 0.748 in assay [3]; 0.337 in assay [4]; 0.136 in [5]; -0.1 in assay [6]; 0.207 in assay [7]. The composite z-score is -0.399 in [8]; 1.07 in assay [9]; 0.356 in assay [10]; -0.202 with Albumin (Bos taurus); -0.0311 in assay [12]; -0.0598 in assay [13]. The composite z-score in [14] came to 0.569; in assay [15], 2; in [16], 0.776; with Sam68 (KHDRBS1) it was 1.05; in assay [17] it was 0.991; in assay [18] it was 1.11. This compound also gave a z-score in assay [2] of 0.679. For the same compound, the composite Z-score in [11] was -0.398 (inactive).
On to `CN1C(=O)C2C=CC(C(O)C3=C[C@H]4C[C@@H](C3)C4(C)C)N(Nc3ccc([N+](=O)[O-])cc3[N+](=O)[O-])C2C1=O` (stereo not given in full), for which the composite z-score amounted to 1.41 in assay [1]; 0.258 in assay [3]; 1.72 in [4]; 0.616 in [5]; 0.0194 in assay [6]; 0.223 in assay [7]. Moreover, the composite z-score in assay [8] worked out at 0.836; in assay [9], 0.975; in assay [10], 1.51; with Albumin (Bos taurus) it was 0.909; in assay [12] it was 0.289; in [13] it was 0.186. The composite z-score in assay [14] worked out at 0.722; in assay [15], 2.38; in [16] it was 0.805; in the assay on Sam68 (KHDRBS1) it was 1.12; in [17], 0.51; in [18], 1.16. Also, the z-score in [2] is -0.474. Also, in [11], the composite Z-score is 1.09 (inactive).
Regarding `CC1CC/C=C\[C@H]2OC34C=CCN(Cn5nnc6ccccc65)C(=O)[C@H]3N(CCCO)C(=O)[C@@H]4C2C(=O)O1` (stereo not given in full), the composite z-score in assay [1] was -0.311; in assay [3], -1.28; in assay [4] it was -0.484; in [5] it was 0.25; in [6], -0.228; in assay [7] it was 0.0121. The composite z-score in assay [8] is -0.201; in assay [9], 0.479; in assay [10], -0.744; with Albumin (Bos taurus) it was 0.757; in [12] it was -0.272; in assay [13], -0.115. In addition, the composite z-score in assay [14] is 0.926; in assay [15] it was 0.016; in assay [16], 1.2; in the assay with Sam68 (KHDRBS1), -0.119; in assay [17] it was -1.33; in [18], -0.668. Further, the z-score in assay [2] was -0.486. Also, the composite Z-score in assay [11] was 0.372 (inactive).
